Pf Dd2 inh = P. falciparum Dd2 growth inhibitors, primary screen, SYBR Green fluorescence, single dose replicates; 72 h; hits give low values; activity change, % at 10 µM; 94,000 tested, 2.3% active; AID 1159554, 2015; in the data active = activity change below about -80%; inconclusive = no clear call, values can overlap the other calls
T cruzi growth-1 = T. cruzi intracellular proliferation inhibitors, primary screen, cell-based, beta-gal Tulahuen parasites, NIH3T3 host, luminescence; T. cruzi beta-gal in NIH3T3, GalScreen luminescence, 90 h; inhibition, % at 8.34 µM; 77,000 tested, 5.9% active; AID 624255, 2012;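 active = mean inhibition above about 93%, with at least 55% of replicates each passing it, limit read from the data, passing the limit was not always enough; inconclusive = only one of those two conditions holds; inactive = neither condition holds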
C diff growth = C. difficile growth inhibitors, primary screen, HTS | Clostridium difficile clinical isolate growth, OD600, 24 h; hits give low values | growth activity, negative = inhibition, % at 16 µg/mL (by protocol) | 86,000 tested, 0.25% active | AID 1259249, 2017;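 active = mean growth activity at or below -80% and every replicate also at or below -80%; inconclusive = mean at or below -80% but some replicate above -80%; inactive = mean growth activity above -80%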;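 note: 0% = DMSO wells and -100% = levofloxacin 16 µg/mL wells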
T cruzi growth-2 = T. cruzi intracellular proliferation inhibitors, confirmation, cell-based, NIH3T3 host, beta-gal parasite, luminescence, cherry-pick. inhibition, % at 8.35 µM. shares compounds with T cruzi growth-1. 5,600 tested, 72% active. T. cruzi beta-gal in NIH3T3, GalScreen luminescence, 90 h;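 active = mean replicate inhibition above about 95% and at least 55% of replicates individually reaching it, limit read from the data; inconclusive = only one of the two criteria is met; inactive = neither criterion is met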
T cruzi growth-3 = inhibitors of intracellular T. cruzi replication, confirmation, NIH3T3 host cells, beta-gal parasites, cherry-pick, set 2 | T. cruzi beta-gal in NIH3T3, GalScreen luminescence, 90 h | inhibition, % at 2.09 µM | shares compounds with T cruzi growth-1 | AID 651740, 2012 | 5,600 tested, 21% active;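 active = mean inhibition above about 95%, with at least 55% of replicates also reaching it, limit read from the data; inconclusive = meets just one of the two conditions; inactive = meets neither condition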;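 note: plate controls were neutral control median for no effect and positive control median for full effect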
3T3 cytotox = cytotoxicity in mouse NIH/3T3 fibroblasts, confirmation, cytotoxicity control for T. cruzi proliferation inhibitor project, cell-based, cherry-pick, single point. shares compounds with T cruzi growth-1. NIH/3T3 viability, CellTiter-Glo ATP luminescence, 90 h. cytotoxicity (signal decrease), % at 8.35 µM. 5,600 tested, 14% active. AID 651742, 2012;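 active = mean signal decrease across replicates above about 35% based on untreated-well scatter, with enough replicates individually passing, limit read from the data; inconclusive = no rule stated though some were filed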;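 note: 0% = median of neutral control wells and 100% = median of positive control wells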
3T3 cytotox 2 = NIH/3T3 fibroblast cytotoxicity, confirmation, cytotoxicity control, cell-based, cherry-pick, single point, set 2; shares compounds with T cruzi growth-1; 5,600 tested, 56% active; NIH/3T3 viability, CellTiter-Glo ATP luminescence, 90 h; inhibition, % at 24.9 µM;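 active = mean loss of cell viability signal at or above a set limit, and enough replicates individually reaching it; inconclusive = meets only the mean limit or only the replicate share; inactive = meets neither condition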;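 note: 0% = median of neutral control wells and 100% = median of positive control wells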
Starred values were filed as active, the others as inactive; ? = inconclusive; / = not tested or not shown; ! = not active in a repeat. Rows were chosen to be rich in hits. Some 6.7% of all compounds tested hit in one or more screens of this group.

SMILES | Pf Dd2 inh | T cruzi growth-1 | C diff growth | T cruzi growth-2 | T cruzi growth-3 | 3T3 cytotox | 3T3 cytotox 2
CCC(=O)N1CCCCN2[C@H](C1)[C@@H](c1ccc(-c3cccnc3)cc1)[C@@H]2CO | -25 | -26 | -8 | / | / | / | /
Cc1ccc(S(=O)(=O)N(C)C[C@@H]2OCCCC[C@H](C)Oc3ccc(NC(=O)NC(C)C)cc3C(=O)N([C@@H](C)CO)C[C@@H]2C)cc1 | -67 | 81 | -11 | / | / | / | /
COc1cccc(-c2ccc([C@H]3[C@H]4CN(Cc5cncnc5)CCCCN4[C@H]3CO)cc2)c1 | -3 | 40 | 9 | / | / | / | /
Cc1noc(C)c1S(=O)(=O)Nc1ccc2c(c1)C(=O)N([C@H](C)CO)C[C@H](C)[C@H](CN(C)Cc1ccc(C(=O)O)cc1)OCCCC[C@@H](C)O2 | 12 | 19 | -7 | / | / | / | /
COc1ccccc1-c1ccc([C@H]2[C@H](CO)N3CCCCN(C(=O)CN4CCOCC4)C[C@@H]23)cc1 | -3 | 100* | -4 | 79 | 40 | 19 | 31*
O=C(c1ccccc1)N1CC[C@@H]2[C@@H](CO)Nc3ccc(-c4ccccc4F)cc3[C@@H]21 | -4 | 108* | -9 | 108* | 79 | 8 | ?
O=C(CN1CCOCC1)N1CCCCN2[C@H](CO)[C@@H](c3ccc(C#Cc4ccccc4)cc3)[C@H]2C1 | -52 | 65 | 0 | / | / | / | /
COc1cccc(-c2ccc3c(c2)[C@@H]2[C@@H](CCN2C(=O)C2CCC2)[C@@H](CO)N3)c1 | -33 | 19 | -26 | / | / | / | /
CC(=O)NC[C@H]1[C@@H](c2ccc(-c3ccccc3)cc2)[C@H](CO)N1C(=O)C1CC1 | 6 | 42 | 2 | / | / | / | /
C[C@@H]1CN([C@@H](C)CO)C(=O)c2cccc(NC(=O)Nc3ccc(F)cc3)c2O[C@H]1CN(C)Cc1ccc(Oc2ccccc2)cc1 | -2 | ? | / | 96* | 94 | -4 | 55*
COc1ccc(S(=O)(=O)N2CCCCN3[C@H](CO)[C@H](c4ccc(-c5cccnc5)cc4)[C@@H]3C2)cc1 | -24 | 104* | 2 | 104* | 39 | -13 | 42*
C[C@@H]1CCCCO[C@H](CN(C)C(=O)Nc2ccc3c(c2)OCO3)[C@H](C)CN([C@@H](C)CO)C(=O)c2cc(NC(=O)NC3CCCCC3)ccc2O1 | -73 | 64 | -10 | / | / | / | /
N#C[C@@H]1[C@H](c2ccc(C3=CCCCC3)cc2)[C@H](CO)N1C(=O)Nc1ccccc1F | 0 | 102* | -5 | 110* | 59 | -5 | 15
C[C@@H]1CN([C@H](C)CO)C(=O)c2cc(C#Cc3ccccn3)cnc2O[C@H]1CN(C)Cc1ccncc1 | 9 | 107* | 0 | 104* | 39 | -14 | 2
CC(C)CC#Cc1ccc([C@@H]2[C@@H](CO)N3CCCCN(S(=O)(=O)c4ccc(F)cc4)C[C@@H]23)cc1 | -2 | 105* | 1 | 108* | 72 | -3 | 89*
C[C@@H]1CN([C@H](C)CO)C(=O)Cc2cc(NS(=O)(=O)c3ccc(Cl)cc3)ccc2O[C@H]1CN(C)Cc1ccccc1 | 2 | 100* | 0 | 110* | 103* | 7 | 16
CN1c2ccc(-c3cccc(C#N)c3)cc2[C@@H]2[C@@H](CCN2S(=O)(=O)c2cccc(F)c2)[C@@H]1CO | 28 | 25 | 4 | / | / | / | /
O=C(CN1CCOCC1)N[C@@H]1CC[C@H](CCNC(=O)Nc2cc(F)ccc2F)O[C@@H]1CO | 4 | -1 | / | / | / | / | /
C[C@@H]1CN([C@H](C)CO)C(=O)c2cc(NC(=O)Cc3ccccc3)ccc2O[C@H]1CN(C)Cc1ccc(-c2ccccc2)cc1 | -6 | 91 | 3 | / | / | / | /
CC=Cc1ccc2n(c1=O)C[C@@H]1[C@@H](CO)[C@H](C(=O)NC3CCCC3)N(C(=O)C3CCC3)[C@H]21 (mixture of isomers) | 60 | / | 2 | / | / | / | /
C[C@@H]1CN([C@@H](C)CO)C(=O)c2cc(Br)cnc2O[C@H]1CN(C)Cc1ccncc1 | 52 | 2 | 1 | / | / | / | /
C[C@H]1CN([C@@H](C)CO)C(=O)Cc2cc(NS(=O)(=O)c3cn(C)cn3)ccc2O[C@@H]1CN(C)CC1CCCCC1 | 16 | 10 | 1 | / | / | / | /
CC(C)CC#Cc1ccc2c(c1)O[C@@H](CN(C)Cc1ccc(F)cc1)[C@H](C)CN([C@@H](C)CO)S2(=O)=O | -33 | 36 | 5 | / | / | / | /
CNC[C@H]1Oc2ccc(NS(=O)(=O)c3ccccc3)cc2C(=O)N([C@@H](C)CO)C[C@@H]1C | 6 | / | 0 | / | / | / | /
C[C@H](CO)N1C[C@H](C)[C@@H](CN(C)Cc2ccccc2)Oc2ncc(C#Cc3ccccn3)cc2C1=O | -30 | 95 | -3 | / | / | / | /
SMILES | Pf Dd2 inh | T cruzi growth-1 | C diff growth | T cruzi growth-2 | T cruzi growth-3 | 3T3 cytotox | 3T3 cytotox 2
C[C@@H]1CN([C@@H](C)CO)C(=O)Cc2cc(NC(=O)Nc3ccc(C(F)(F)F)cc3)ccc2O[C@H]1CN(C)Cc1ccc2c(c1)OCO2 | -73 | 93 | 40 | / | / | / | /
CN(C)CC(=O)Nc1ccc2c(c1)[C@H]1C[C@@H](CC(=O)NC3CCCCC3)O[C@H](CO)[C@H]1O2 | 7 | -2 | / | / | / | / | /
C[C@H](CO)N1C[C@H](C)[C@H](CN(C)Cc2ccc(C(F)(F)F)cc2)Oc2ccc(NC(=O)C3CC3)cc2CC1=O | 11 | 10 | 5 | / | / | / | /
O=C(C[C@@H]1CC[C@H]2[C@@H](COC[C@@H](O)CN2C(=O)Nc2cccc(Cl)c2)O1)N1CCCCC1 | -6 | 95* | 41 | 64 | 16 | -2 | 15
CNC[C@@H]1Oc2cc(C#Cc3cccc(OC)c3)ccc2S(=O)(=O)N([C@@H](C)CO)C[C@@H]1C | -69 | / | 14 | / | / | / | /
CN1C(=O)c2cc(NC(=O)Nc3ccccc3)ccc2OC[C@H]2O[C@H](CC(=O)NC3CCC3)CC[C@@H]21 | -8 | -11 | -4 | / | / | / | /
COCC(=O)N1CCCCN2[C@H](CO)[C@@H](c3ccc(-c4ccc(OC)cc4)cc3)[C@H]2C1 | 27 | 97* | 0 | 32 | 18 | 5 | 10
COc1cccc(NC(=O)N2C[C@@H](O)COC[C@@H]3O[C@@H](CC(=O)NC4Cc5ccccc5C4)CC[C@H]32)c1 | 14 | -16 | -3 | / | / | / | /
COc1ccccc1NC(=O)N1C[C@@H]2N[C@H](C1)C2c1ccc(-c2ccc(C#N)cc2)cc1 (stereo partly drawn) | -64 | / | 16 | / | / | / | /
CCc1cnc(N2[C@@H](C#N)[C@@H](c3ccc(C#CC(C)C)cc3)[C@@H]2CO)s1 | -4 | 97* | -5 | 101* | 108* | 26 | 74*
COc1ccccc1CN1[C@H](CO)[C@H]2c3ccccc3N(C(=O)C3CCCCC3)C[C@H]21 | -22 | 48 | 6 | / | / | / | /
C[C@@H]1CN([C@@H](C)CO)C(=O)c2cccc(NC(=O)Nc3ccc(F)cc3)c2O[C@@H]1CN(C)C | -23 | / | 2 | / | / | / | /

Compound activity deposited in PubChem BioAssay by Broad Institute.
